Assay results from paper PMC7862700, “An all-to-all approach to the identification of sequence-specific readers for epigenetic DNA modifications on cytosine”.

Experiments:
Test in all cases: DAPPL (digital affinity profiling via proximity ligation, sequencing); 10 mM Tris-HCl pH 7.5, 50 mM NaCl, 1 mM DTT, 4% glycerol, room temperature, 30 min; GST-TFs on glutathione beads, 16-mer random dsDNA library, 0.1% formaldehyde crosslink after washing; high values mean tight binding
Details in all cases: protein: recombinant; tags: N-terminal GST; dsDNA, one strand shown
[1] = target: T1, ELK1 (Homo sapiens, UniProt P19419 1-428)
T1 sequence: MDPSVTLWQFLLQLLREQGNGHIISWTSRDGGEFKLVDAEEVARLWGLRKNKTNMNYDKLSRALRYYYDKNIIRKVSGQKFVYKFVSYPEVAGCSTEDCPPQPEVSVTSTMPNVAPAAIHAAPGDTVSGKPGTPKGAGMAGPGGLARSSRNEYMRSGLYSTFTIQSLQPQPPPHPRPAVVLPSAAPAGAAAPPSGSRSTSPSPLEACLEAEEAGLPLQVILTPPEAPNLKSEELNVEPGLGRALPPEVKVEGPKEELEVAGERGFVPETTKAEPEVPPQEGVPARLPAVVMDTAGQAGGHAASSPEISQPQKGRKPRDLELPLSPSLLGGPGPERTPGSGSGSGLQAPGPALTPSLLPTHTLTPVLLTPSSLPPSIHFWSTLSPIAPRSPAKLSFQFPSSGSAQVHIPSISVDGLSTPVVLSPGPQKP
Method in brief: (§1)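 GST fusions of human transcription factors were expressed in yeast and captured with glutathione beads. Once given DNA barcodes and pooled alongside a tag-only sample, they were incubated for 30 min at room temperature with 200 nmole of a random double-stranded 16-mer DNA library in Tris/NaCl/DTT/glycerol buffer, then washed, crosslinked (0.1% formaldehyde), proximity-ligated, PCR-amplified and sequenced on an Illumina NextSeq500. The binding signal of each hexamer is its read frequency for a factor divided by its frequency for the tag-only sample.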

[2] = target: T2, ERG (Homo sapiens, UniProt P11308 1-479)
T2 sequence: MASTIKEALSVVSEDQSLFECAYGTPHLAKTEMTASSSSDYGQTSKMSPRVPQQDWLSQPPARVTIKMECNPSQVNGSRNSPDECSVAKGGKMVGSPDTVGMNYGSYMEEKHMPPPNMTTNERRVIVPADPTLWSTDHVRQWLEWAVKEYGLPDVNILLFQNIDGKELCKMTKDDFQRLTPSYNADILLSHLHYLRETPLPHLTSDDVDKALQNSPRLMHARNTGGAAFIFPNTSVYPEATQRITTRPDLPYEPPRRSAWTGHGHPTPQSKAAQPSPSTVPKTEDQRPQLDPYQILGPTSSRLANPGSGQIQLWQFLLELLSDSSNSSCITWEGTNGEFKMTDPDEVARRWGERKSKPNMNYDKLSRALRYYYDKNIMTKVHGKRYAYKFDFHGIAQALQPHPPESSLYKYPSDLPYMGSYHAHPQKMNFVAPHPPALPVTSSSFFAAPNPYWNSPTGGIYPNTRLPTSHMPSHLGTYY
Method in brief: as §1

[3] = target: ELF1 (Homo sapiens, UniProt P32519 1-619)
Sequence of ELF1 (P32519 whole entry): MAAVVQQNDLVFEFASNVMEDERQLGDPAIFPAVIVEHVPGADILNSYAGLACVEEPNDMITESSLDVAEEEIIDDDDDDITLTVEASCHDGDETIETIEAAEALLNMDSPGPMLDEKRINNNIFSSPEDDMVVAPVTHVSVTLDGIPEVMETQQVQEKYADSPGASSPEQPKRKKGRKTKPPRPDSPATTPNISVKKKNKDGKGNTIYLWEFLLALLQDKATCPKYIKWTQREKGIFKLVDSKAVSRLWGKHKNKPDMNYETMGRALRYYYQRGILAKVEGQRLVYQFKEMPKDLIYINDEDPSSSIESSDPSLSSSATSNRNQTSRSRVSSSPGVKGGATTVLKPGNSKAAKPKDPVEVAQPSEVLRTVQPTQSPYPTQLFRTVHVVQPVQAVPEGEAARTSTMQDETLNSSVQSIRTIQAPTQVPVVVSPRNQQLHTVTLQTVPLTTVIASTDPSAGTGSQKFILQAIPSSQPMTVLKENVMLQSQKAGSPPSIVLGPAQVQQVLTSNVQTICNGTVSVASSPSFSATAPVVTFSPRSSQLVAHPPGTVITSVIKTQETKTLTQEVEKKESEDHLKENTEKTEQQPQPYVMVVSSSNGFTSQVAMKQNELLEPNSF
Method in brief: as §1

[4] = target: SPIB (Homo sapiens, UniProt Q01892 1-262)
Sequence of SPIB (Q01892 whole entry): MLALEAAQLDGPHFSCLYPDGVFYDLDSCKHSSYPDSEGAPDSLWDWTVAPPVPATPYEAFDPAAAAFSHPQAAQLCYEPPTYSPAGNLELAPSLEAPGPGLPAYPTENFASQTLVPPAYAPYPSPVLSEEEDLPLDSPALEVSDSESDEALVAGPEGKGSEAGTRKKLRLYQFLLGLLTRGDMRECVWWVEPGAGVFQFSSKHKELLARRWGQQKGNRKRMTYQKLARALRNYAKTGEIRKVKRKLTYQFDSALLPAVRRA
Method in brief: as §1

[5] = target: T3, ELK3 (Homo sapiens, UniProt P41970 1-407)
T3 sequence: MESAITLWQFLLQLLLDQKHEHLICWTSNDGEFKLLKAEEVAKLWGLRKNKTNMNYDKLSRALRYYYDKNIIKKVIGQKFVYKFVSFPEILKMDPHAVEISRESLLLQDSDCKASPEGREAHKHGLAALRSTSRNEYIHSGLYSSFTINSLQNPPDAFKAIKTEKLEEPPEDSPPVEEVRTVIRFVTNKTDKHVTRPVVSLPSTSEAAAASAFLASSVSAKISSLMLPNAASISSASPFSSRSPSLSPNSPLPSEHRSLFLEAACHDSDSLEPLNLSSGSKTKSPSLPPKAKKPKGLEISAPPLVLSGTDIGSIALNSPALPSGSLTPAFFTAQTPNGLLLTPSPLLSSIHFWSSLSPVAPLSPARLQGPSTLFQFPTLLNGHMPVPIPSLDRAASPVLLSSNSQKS
Method in brief: as §1

[6] = target: ETV5 (Homo sapiens, UniProt P41161 1-510)
Sequence of ETV5 (P41161 whole entry): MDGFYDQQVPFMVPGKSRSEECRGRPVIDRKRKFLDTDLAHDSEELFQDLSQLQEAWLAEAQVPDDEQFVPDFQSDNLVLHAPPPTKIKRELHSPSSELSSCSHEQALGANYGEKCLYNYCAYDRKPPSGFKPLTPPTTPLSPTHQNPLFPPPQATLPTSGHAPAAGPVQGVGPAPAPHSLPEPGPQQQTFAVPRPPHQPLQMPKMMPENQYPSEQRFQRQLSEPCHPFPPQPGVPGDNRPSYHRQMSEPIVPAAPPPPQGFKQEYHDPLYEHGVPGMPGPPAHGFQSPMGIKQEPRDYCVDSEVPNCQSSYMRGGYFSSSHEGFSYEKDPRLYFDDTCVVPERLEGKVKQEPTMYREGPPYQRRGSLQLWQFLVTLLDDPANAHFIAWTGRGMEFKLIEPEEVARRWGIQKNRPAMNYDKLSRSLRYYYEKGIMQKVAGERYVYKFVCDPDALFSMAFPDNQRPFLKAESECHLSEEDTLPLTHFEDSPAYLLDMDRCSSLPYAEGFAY
Method in brief: as §1

[7] = target: T4, ELK4 (Homo sapiens, UniProt P28324-2 1-405)
T4 sequence: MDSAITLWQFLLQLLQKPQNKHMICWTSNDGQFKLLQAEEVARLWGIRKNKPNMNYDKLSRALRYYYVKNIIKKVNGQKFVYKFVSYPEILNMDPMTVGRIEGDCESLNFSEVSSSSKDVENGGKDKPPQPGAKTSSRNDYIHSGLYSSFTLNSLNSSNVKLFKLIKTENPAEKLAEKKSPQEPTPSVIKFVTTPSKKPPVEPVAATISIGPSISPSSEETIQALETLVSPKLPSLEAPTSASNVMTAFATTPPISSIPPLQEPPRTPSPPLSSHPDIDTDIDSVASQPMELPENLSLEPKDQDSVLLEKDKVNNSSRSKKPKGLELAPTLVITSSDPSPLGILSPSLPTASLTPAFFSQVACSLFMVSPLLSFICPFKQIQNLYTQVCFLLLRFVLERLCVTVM
Method in brief: as §1

[8] = target: ETV1 (Homo sapiens, UniProt P50549 1-477)
Sequence of ETV1 (P50549 whole entry): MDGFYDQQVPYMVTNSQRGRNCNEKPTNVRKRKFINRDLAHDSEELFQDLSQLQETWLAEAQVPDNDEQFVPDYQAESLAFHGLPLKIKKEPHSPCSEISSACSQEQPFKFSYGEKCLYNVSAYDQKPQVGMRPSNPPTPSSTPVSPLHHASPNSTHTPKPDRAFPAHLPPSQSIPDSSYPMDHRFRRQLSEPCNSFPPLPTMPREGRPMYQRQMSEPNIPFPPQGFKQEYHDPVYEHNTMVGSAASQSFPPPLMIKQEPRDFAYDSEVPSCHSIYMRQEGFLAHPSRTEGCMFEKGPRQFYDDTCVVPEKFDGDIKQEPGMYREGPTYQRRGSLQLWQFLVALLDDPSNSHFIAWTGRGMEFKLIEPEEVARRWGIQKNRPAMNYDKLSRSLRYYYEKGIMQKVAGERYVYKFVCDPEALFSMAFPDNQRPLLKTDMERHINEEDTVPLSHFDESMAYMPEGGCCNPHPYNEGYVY
Method in brief: as §1

[9] = target: T5, ERF (Homo sapiens, UniProt P50548 1-548)
T5 sequence: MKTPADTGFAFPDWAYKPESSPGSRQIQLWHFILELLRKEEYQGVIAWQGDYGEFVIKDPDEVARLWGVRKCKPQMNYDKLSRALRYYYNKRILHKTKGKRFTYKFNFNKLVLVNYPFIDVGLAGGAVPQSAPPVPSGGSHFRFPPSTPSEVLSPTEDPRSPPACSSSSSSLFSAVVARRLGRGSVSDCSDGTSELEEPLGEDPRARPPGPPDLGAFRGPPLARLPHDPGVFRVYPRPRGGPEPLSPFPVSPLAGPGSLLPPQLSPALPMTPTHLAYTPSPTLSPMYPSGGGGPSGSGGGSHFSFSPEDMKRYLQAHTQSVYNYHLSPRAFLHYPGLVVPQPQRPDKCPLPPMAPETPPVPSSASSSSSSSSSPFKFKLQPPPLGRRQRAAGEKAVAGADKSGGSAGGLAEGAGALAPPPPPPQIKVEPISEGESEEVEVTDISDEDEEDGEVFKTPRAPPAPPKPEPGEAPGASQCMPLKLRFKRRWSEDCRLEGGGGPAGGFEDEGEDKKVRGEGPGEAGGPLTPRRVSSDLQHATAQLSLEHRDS
Method in brief: as §1

[10] = target: T6, ETV3L (Homo sapiens, UniProt Q6ZN32 1-361)
T6 sequence: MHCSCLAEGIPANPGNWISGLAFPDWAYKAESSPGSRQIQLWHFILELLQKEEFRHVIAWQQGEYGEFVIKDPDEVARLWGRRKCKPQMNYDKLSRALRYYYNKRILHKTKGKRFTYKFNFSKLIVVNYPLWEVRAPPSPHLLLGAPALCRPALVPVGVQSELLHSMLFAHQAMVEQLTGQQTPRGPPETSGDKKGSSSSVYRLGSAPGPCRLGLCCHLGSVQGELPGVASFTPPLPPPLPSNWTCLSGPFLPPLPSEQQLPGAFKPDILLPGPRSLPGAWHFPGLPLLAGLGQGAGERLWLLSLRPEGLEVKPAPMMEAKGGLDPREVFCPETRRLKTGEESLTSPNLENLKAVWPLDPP
Method in brief: as §1

[11] = target: T7, ETV7 (Homo sapiens, UniProt Q9Y603 1-341)
T7 sequence: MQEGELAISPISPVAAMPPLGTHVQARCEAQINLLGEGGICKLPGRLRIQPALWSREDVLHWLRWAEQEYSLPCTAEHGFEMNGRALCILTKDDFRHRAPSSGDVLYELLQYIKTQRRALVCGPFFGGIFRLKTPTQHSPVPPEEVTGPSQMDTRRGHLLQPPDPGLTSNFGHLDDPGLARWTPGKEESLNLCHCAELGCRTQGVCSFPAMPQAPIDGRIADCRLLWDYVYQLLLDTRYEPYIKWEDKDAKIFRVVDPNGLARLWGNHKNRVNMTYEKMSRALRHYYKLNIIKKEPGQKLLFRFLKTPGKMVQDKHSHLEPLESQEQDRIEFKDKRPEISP
Method in brief: as §1

## GGTGGT
[1]
  binding signal: 1.03 fold enrichment (6-mer frequency, TF over GST control)
[2]
  binding signal: 1.12 fold enrichment (6-mer frequency, TF over GST control)
[3]
  binding signal: 1.01 fold enrichment (6-mer frequency, TF over GST control)
[4]
  binding signal: 1.02 fold enrichment (6-mer frequency, TF over GST control)
[5]
  binding signal: 1.03 fold enrichment (6-mer frequency, TF over GST control)
[6]
  binding signal: 1.04 fold enrichment (6-mer frequency, TF over GST control)
[7]
  binding signal: 1.08 fold enrichment (6-mer frequency, TF over GST control)
[8]
  binding signal: 1 fold enrichment (6-mer frequency, TF over GST control)
[9]
  binding signal: 1.07 fold enrichment (6-mer frequency, TF over GST control)
[10]
  binding signal: 1.05 fold enrichment (6-mer frequency, TF over GST control)
[11]
  binding signal: 1 fold enrichment (6-mer frequency, TF over GST control)
